Experimental findings from PubChem BioAssay (NCI) are described below.

In this test the test system is HL-60(TB) leukemia. The experiment in a line: NCI-60 one-dose screen, 48 h (100 = growth as untreated, 0 = no growth, -100 = all killed). The note with it: 10 µM unless noted.

This is part of a sample that, as a whole, favours compounds with a hit. Of some 83,000 tested, about 20% had one in any assay.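 Interpretation: 100, growth as untreated; towards 0, rising growth inhibition; 0, no net growth; 0 to -100, cell death. Compounds scoring below 10 were considered active.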 Unmarked numbers belong to inactive results. The source made the active and inactive calls.

`Fc1ccc(CNc2c3ccccc3nc3ccccc23)cc1F`: the growth is 34.5%.
As for `C[C@H]1C=C(C[C@@H](O)CCCCCCCCCC[C@@H](O)[C@H]2CCC(=O)O2)C(=O)O1`, the growth is 102%.
For the compound `N#C/C(=C\c1cccc2cnccc12)N1N=NC2C=CC=CC21` (stereo not given), the growth is 8.65% (active).
As for `COc1ccc(-c2nnc(SCC(=O)NC3=NN=C(c4ccccc4)CS3)o2)cc1`, the growth was 90.9%.
Regarding `COc1ccc(C(=O)CSc2nccc(Nc3ccc(C(=O)O)cc3)n2)cc1`, the growth is 99.5%.
`O=C(O)c1cn(C2CC2)c2cc(N3CCN(C(=O)N/N=C/c4cccc5ccccc45)CC3)c(F)cc2c1=O`: the growth is 97.8%.
In the case of `CCOc1ccc(C2N(c3cc(OC)c(OC)c(OC)c3)C(=O)C2(F)F)cc1` (stereo not given) it was -16% (active); in that of `CCCCN1CCCCn2c1nc1c2c(=O)n(C)c(=O)n1C`, 108%; in that of `Nn1c(CN2CCN(c3cc4c(cc3F)c(=O)c(C(=O)O)cn4C3CC3)CC2)n[nH]c1=S`, 101%.
Next, `Cc1ccc(-c2nnc(SCc3nc(N)nc(Nc4ccccc4F)n3)n2-c2ccccc2)cc1`: -21.3% (active); `CCOC(=O)Nc1ccc2c(c1)C(=O)N(CCOC)c1ccccc1O2`: -17.1% (active); `O=C(Nc1ccc(F)cc1)c1cc2cc(Nc3nc(-c4ccccc4)nc4ccccc34)ccc2oc1=O`: 102%.
Turning to `CC(C)(C)NC/C(=C\c1ccccc1)C(=O)c1ccccc1`, the growth was 1.97% (active).
On to `N#CSCc1ccc(CSC#N)c(Cl)c1`, for which the growth was 23%.
`O=C1/C(=C\c2cccn2Cc2ccccc2)c2ccccc2N1c1c(Cl)cccc1Cl`: the growth is 71%.
